Not all results are given here.
aSyn 5UTR act: Activators via SNCA 5'UTR binding, MLPCN | 300,000 tested, 7.1% active | alpha-synuclein 5'UTR reporter, activators screen | AID 1814 | activity score, % (tested at 7.5 µM), hits read low; in the data active = activity score below about -60%
* hit, by the source's call.

`CC(C)(C)c1ccc(/C=C/C(=O)c2ccc(NC3=NCCCS3)cc2)cc1` gave aSyn 5UTR act -107*.
For Cc1c(CCC(=O)N2CCC(C(=O)O)(c3ccccc3)CC2)c(=O)oc2cc3oc4c(c3cc12)CCCC4 the results were aSyn 5UTR act 67.
`COc1ccc(/C=C/C2=NN(C)C(=O)CC2)cc1` gave aSyn 5UTR act -120*.
Screening CC(=O)c1c(C)[nH]c(C(=O)Nc2cccc(C(F)(F)F)c2)c1C returned aSyn 5UTR act -100*.
`CC1=Nc2ccccc2N=C(N)C1c1ccccc1` (stereo not drawn) gave aSyn 5UTR act -124*.
`C/C(=N\OC(=O)c1ccc(Cl)cc1)c1sc(-c2ccccc2)nc1C` gave aSyn 5UTR act -124*.
CCS(=O)(=O)c1ccc(N=Nc2ccc(O)c3ncccc23)c(OC)c1 was read as aSyn 5UTR act 78.
`COc1ccc(/C=C/c2n[nH]c(=O)c(C#N)c2C)cc1` gave aSyn 5UTR act -71*.
C(=N\N1CCN(c2ccccn2)CC1)/c1ccccn1 was read as aSyn 5UTR act -115*.
CCOC(=O)N1CCN(C(=O)CSCC(=O)Nc2nc(-c3ccc(Cl)s3)cs2)CC1 was read as aSyn 5UTR act -85*.
Cc1ccc(S(=O)(=O)N(C(=O)c2ccncc2)c2ccc(OC(=O)c3ccncc3)c3ccccc23)cc1 was read as aSyn 5UTR act -65*.
Screening COc1cc([C@@H]2c3cc4c(cc3[C@@H](NC3CCN(Cc5ccccc5)CC3)[C@H]3COC(=O)[C@H]23)OCO4)cc(OC)c1O returned aSyn 5UTR act 103.
O=C(Nc1ccon1)c1cc2c(s1)CCCCCC2 was read as aSyn 5UTR act -167*.
For Cc1cccc(Nc2nnc(SCC3CCCCO3)s2)c1 (stereo not drawn) the results were aSyn 5UTR act -184*.
For CCOC(=O)CNC(=O)c1ccc(SCC)cc1 the results were aSyn 5UTR act -91*.
`CC(/C=C/c1ccc2c(c1)OCO2)=N/NC(=O)CNc1ccc(C)cc1` gave aSyn 5UTR act -62*.
For COc1ccccc1C(=O)NNC(=O)c1ccc(Cl)cc1 the results were aSyn 5UTR act -70*.
For CN(C)CCN(C(=O)c1ccc2c(c1)OCCO2)c1nc2c(Cl)cccc2s1 the results were aSyn 5UTR act -97*.
`CCOc1c(Br)cc(CNc2ccc3c(c2)OCCO3)cc1OC` gave aSyn 5UTR act 97.
`CCc1ccc(Nc2nc(C)cc(C)n2)cc1` gave aSyn 5UTR act -179*.
COC(=O)c1ccc(COc2ccc(/C=N/Nc3cccc(C(=O)O)c3)cc2)cc1 was read as aSyn 5UTR act -84*.
For COc1ccc(-c2coc3cc4oc(=O)c5ccccc5c4cc23)cc1F the results were aSyn 5UTR act 81.
CC(=O)N(c1nnc(-c2ccc(C)cc2)s1)C1CCCC1 was read as aSyn 5UTR act -83*.
Cc1cc2ccccc2n1CCNC(=O)c1cccs1 was read as aSyn 5UTR act -121*.
For Cc1cc(Nc2nc3ccccc3nc2Cl)n(-c2ccccc2)n1 the results were aSyn 5UTR act -88*.
O=C(Nc1ccccc1Cl)c1ccc([N+](=O)[O-])o1 was read as aSyn 5UTR act -139*.
CCCCc1ccc(-c2ccc(C)cc2O)nc1 was read as aSyn 5UTR act 84.
`CCC(C)NC(=O)Nc1ccc(Br)cc1` (stereo not drawn) gave aSyn 5UTR act -73*.
For O=C(NNc1ncnc2c1cnn2-c1cccc(Cl)c1)c1ccco1 the results were aSyn 5UTR act -158*.
Screening Nc1ccc2nc3c(c(Cl)c2c1)CCCC3 returned aSyn 5UTR act -88*.
`O=C(O)c1cccc(N/N=C/c2cccs2)c1` gave aSyn 5UTR act 96.
`CCOC(=O)c1nn(-c2ccc(C)cc2)cc1O` gave aSyn 5UTR act -62*.
For Cc1cc(C(=O)CSc2nnc(N)s2)c(C)n1Cc1cccs1 the results were aSyn 5UTR act 69.
O=[N+]([O-])/C(C(Cl)=C(Cl)Cl)=C(\Sc1ccccc1)N1CCCCC1 was read as aSyn 5UTR act -116*.
For CC1CCCCN1Cc1c(O)ccc2c(=O)c(-c3ccc(Cl)cc3)coc12 (stereo not drawn) the results were aSyn 5UTR act -68*.
Screening Cc1ccc2nc(SC(C)C(=O)N3CCCC3)[nH]c2c1 (stereo not drawn) returned aSyn 5UTR act -75*.
Screening O=[N+]([O-])/C=C\c1ccc(N2CCCC2)c(F)c1 returned aSyn 5UTR act -142*.
Clc1ccccc1CONc1ncnc2nonc12 was read as aSyn 5UTR act -91*.
`CCOc1ccc(-c2cc(C(=O)O)c3ccccc3n2)cc1` gave aSyn 5UTR act -83*.
CCOC(=O)c1ccc(NC(=O)c2ccc3c(c2)OCO3)cc1 was read as aSyn 5UTR act -118*.
Screening CN1CCN(c2ccc(NC(=S)NC(=O)c3cccc4c(Cl)cccc34)cc2)CC1 returned aSyn 5UTR act -128*.
Screening COc1cc(-c2nc(-c3ccc(Br)o3)no2)cc(OC)c1OC returned aSyn 5UTR act -76*.
Clc1ccc(-c2csc(N3CCOCC3)n2)cc1 was read as aSyn 5UTR act -140*.
Screening COc1ccc(-c2nc3cc(NC(=S)NC(=O)Cc4ccccc4)ccc3o2)cc1 returned aSyn 5UTR act -143*.
For CC(=O)Nc1cccc(-c2cn3ccccc3n2)c1 the results were aSyn 5UTR act -78*.
`Brc1ccc(-c2cn3c(n2)SCC3)cc1` gave aSyn 5UTR act -179*.
`COCCn1c(C)cc(C(=O)CSc2nc3ccccc3c(=O)[nH]2)c1C` gave aSyn 5UTR act -152*.
O=C/C(=C\Nc1ccccn1)c1nc2ccccc2o1 was read as aSyn 5UTR act -107*.
`CCCOc1ccc(/C(O)=C2/C(=O)C(=O)N(CCCn3ccnc3)C2c2ccc(C)o2)cc1` (stereo not drawn) gave aSyn 5UTR act -76*.
Screening COc1ccc(OCc2cc(C(=O)NC(C)Cc3cnccn3)no2)c(Cl)c1 (stereo not drawn) returned aSyn 5UTR act -144*.
For C/C(=C\C(=O)c1ccccc1)Nc1ccc(O)cc1 the results were aSyn 5UTR act -102*.
`Cc1nc2ccc(C(=O)OCc3ccccc3Br)cc2nc1C` gave aSyn 5UTR act -166*.
`O=C(Nc1ccc(NC(=O)c2cc3ccccc3o2)cc1)c1ccc2c(c1)OCCO2` gave aSyn 5UTR act 71.
Screening COc1ccc(/C=C2\SC(=S)N(CCCC(=O)NNC(=O)c3ccccc3O)C2=O)cc1 returned aSyn 5UTR act 75.
Screening O=C(c1ccccn1)c1cc2ccccc2n1S(=O)(=O)c1ccccc1 returned aSyn 5UTR act -91*.
Screening O=C(Nc1ccccc1[N+](=O)[O-])C1COc2ccccc2O1 (stereo not drawn) returned aSyn 5UTR act -221*.
COc1ccc(C(=O)Nn2c(SCC(=O)NCc3ccccc3)nc3ccccc3c2=O)cc1 was read as aSyn 5UTR act 77.
For O=C(Nc1ccc2c(c1)OCO2)c1ccc(Cl)s1 the results were aSyn 5UTR act -194*.
Screening Nc1ccc(-c2nc3ccc(N)cc3[nH]2)cc1 returned aSyn 5UTR act -62*.
`O=c1cc(-c2ccccc2)oc2ccc(O)cc12` gave aSyn 5UTR act -90*.
Screening Nc1ccc(-c2cc(N)n(-c3ccccc3)n2)cc1 returned aSyn 5UTR act -104*.
For COc1ccc(-c2nc(-c3cccs3)no2)cc1 the results were aSyn 5UTR act 83.
`c1ccc(-c2ccc(OCCOCCn3cncn3)cc2)cc1` gave aSyn 5UTR act -175*.
